# Measurements: paper PMC5540273 (PLoS ONE, 2017)
# Tested on: TTK
# Settings: concentration: 1 μM, replicates: in singlicate; n = 1
# 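Further: KINOMEscan kinase panel screen.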
row,Structure (SMILES),%Inh
1,Cc1ccc(C(=O)N2CC[C@@H](O)C2)cc1-n1c(C)cc(OCc2ccc(F)cc2F)c(Br)c1=O,3%
2,Oc1cc(Nc2ccnc3cc(I)ccc23)ccc1F [GW552771],0%
3,c1ccc(-c2n[nH]cc2Nc2ccnc3ccccc23)nc1 [GW694077],64%
4,CC(C)c1nc(-c2cccc(NS(=O)(=O)c3c(F)cccc3F)c2F)c(-c2ccnc(Nc3ccc(N4CCOCC4)nc3)n2)s1 [GSK2008607],82%
5,Cn1cc(-c2[nH]c3cc(NC(=O)[C@H](N)C4CCCCC4)cc4c3c2C=NNC4=O)cn1,0%
6,C[C@@H](Oc1cc(-n2cnc3cc(-c4ccnc(NCCS(C)(=O)=O)c4)ccc32)sc1C(N)=O)c1ccccc1Cl [GSK907232],0%

# Tested on: TXK
# Settings: concentration: 1 μM, replicates: in singlicate; n = 1
row,Structure (SMILES),%Inh
1,Cn1cc(-c2ccc3c(c2)CCN3C(=O)Cc2cccc(Cl)c2)c2c(N)ncnc21 [GSK2606590],0%
2,COc1ccc(-c2coc3ccc(-c4nnc(SCc5ccc(OC)c(C(F)(F)F)c5)o4)cc23)cc1,0%
3,CCS(=O)(=O)c1ccc(OC)c(Nc2nccc(-c3c(-c4cccc(NC(=O)c5c(F)cccc5F)c4)nn4ncccc34)n2)c1 [GSK326180],15%
4,O=C(Nc1cccc(-c2nn3ccccc3c2-c2ccnc(Nc3cccc(C(F)(F)F)c3)n2)c1)c1c(F)cccc1F [GSK292658],48%
5,NCCCC(NC(=O)c1cc(Br)c(-c2ccnc3[nH]ccc23)s1)c1ccccc1.O=C(O)C(F)(F)F.O=C(O)C(F)(F)F (stereo not shown) [GSK1287544],18%
6,CC(=O)Nc1nc2cnc(Nc3cc(NC(=O)c4cccc(C5(C#N)CC5)c4Cl)ccc3C)nc2s1,33%
7,COc1ccc(CNC(=O)NC2CCN(c3ccnc(Nc4ccc(F)cc4)n3)CC2)cc1 [GSK1379788],3%
8,Clc1ccc(-c2nn3ncccc3c2-c2ccnc(Nc3ccc4c(c3)OCCO4)n2)cc1 [GW829116],0%
9,CC(C)(C)c1ccc2nccc(Nc3cccc(O)c3)c2c1 [GW856795],79%
10,COc1cc(Nc2nccc(N3CCC(NC(=O)Nc4cccc(C(C)=O)c4)C3)n2)cc(OC)c1OC (stereo not shown) [GSK1379753],0%
11,COc1cc(Nc2nccc(-c3c(-c4cccc(NC(=O)c5c(F)cccc5F)c4)nn4ccccc34)n2)cc(OC)c1OC [GSK323521],0%
12,COc1cccc(NC(=O)NC2CCN(c3ccnc(Nc4cc(OC)c(OC)c(OC)c4)n3)C2)c1 (stereo not shown) [GSK1379763],1%
13,O=C(O)C(F)(F)F.O=C(O)C(F)(F)F.O=c1[nH]ccc2nc(N[C@@H]3CCCNC3)nc(Nc3ccc(S(=O)(=O)N4CCOCC4)cc3)c12 [GSK2177277],35%
14,CCCCc1nn2ncccc2c1-c1ccnc(Nc2ccc(N3CCN(C)CC3)cc2)n1 [GW684941],74%
15,CN(c1ccc(NC(=O)Nc2cc(C(F)(F)F)ccc2F)cc1)c1ccnc(Nc2ccc(S(N)(=O)=O)cc2)n1 [GW809893],26%
16,Nc1ncc(-c2cccnc2)c2scc(-c3ccc4c(c3)CCN4C(=O)Cc3ccccc3)c12 [GSK683281],10%
17,Cc1ccc(C(=O)Nc2ccc(Nc3ccnc4cc(-c5nccs5)ccc34)cc2O)cc1.Cl [GW494702],52%
18,COc1cc(Nc2nccc(N3CCC(NC(=O)c4cc5ccccc5s4)C3)n2)cc(OC)c1OC (stereo not shown) [GSK1379760],0%
19,O=C(Nc1cccc(-c2nn3ccccc3c2-c2ccnc(Nc3cccc(F)c3)n2)c1)c1c(F)ccc(F)c1Cl [GSK357952],67%

row,Structure (SMILES),%Inh
1,CN(C)Cc1ccc(-c2ccc3c(Nc4ccc(Oc5ccccn5)cc4)ccnc3c2)o1 [GW567148],0%
2,CNC(=O)c1ccccc1Nc1nc(Nc2ccc(N3CCOCC3)cc2)ncc1Cl.Cl [GSK1576028],97.6%
3,Cl.Cl.NCC(NC(=O)c1cc(-c2ccccc2)c(-c2ccnc3[nH]ccc23)s1)c1ccccc1 (stereo not shown) [GSK1321561],45%
4,COc1ccc(Nc2nccc(N3CCC(NC(=O)Nc4cccc(OC)c4)C3)n2)cc1 (stereo not shown) [GSK1379742],0%
5,COC(=O)Nc1nc2cc(Oc3ccc(NC(=O)Nc4cc(C(F)(F)F)ccc4F)cn3)ccc2[nH]1.Cl.Cl [GW681170],0%
6,O=C(Nc1n[nH]c2cc(-c3ccoc3)ccc12)C1CC1 [SB-738481],20%
7,CSc1cccc2c(-c3ccncn3)c(-c3ccc(F)cc3)nn12 [GW514786],0%
8,c1ccc(Oc2ccc(Nc3ccnc4cc(-c5ccc(CNCCN6CCOCC6)o5)ccc34)cc2)nc1 [GW567145],1%
9,Nc1ncnc2c1nc(-c1ccccc1)n2-c1ccccc1 [SKF-97293],15%
10,Cl.c1ccc(-c2ccc3c(Nc4ccc5[nH]ccc5c4)ccnc3c2)nc1 [GW440138],0%
11,Cl.NC(=O)c1cccc(Nc2nccc(Nc3ccc(Oc4c(Cl)cccc4Cl)c(Cl)c3)n2)c1 [GW659009],0%
12,Cc1occc1-c1ncc(OC[C@@H](N)Cc2c[nH]c3ccccc23)cc1-c1ccc2[nH]nc(C)c2c1.O=C(O)C(F)(F)F [GSK682037],47%
13,Cc1ccc(C(=O)N2CC[C@@H](O)C2)cc1-n1c(C)cc(OCc2ccc(F)cc2F)c(Br)c1=O,0%
14,Oc1cc(Nc2ccnc3cc(I)ccc23)ccc1F [GW552771],94.5%
15,c1ccc(-c2n[nH]cc2Nc2ccnc3ccccc23)nc1 [GW694077],0%
16,CC(C)c1nc(-c2cccc(NS(=O)(=O)c3c(F)cccc3F)c2F)c(-c2ccnc(Nc3ccc(N4CCOCC4)nc3)n2)s1 [GSK2008607],95.2%
17,Cn1cc(-c2[nH]c3cc(NC(=O)[C@H](N)C4CCCCC4)cc4c3c2C=NNC4=O)cn1,32%
18,C[C@@H](Oc1cc(-n2cnc3cc(-c4ccnc(NCCS(C)(=O)=O)c4)ccc32)sc1C(N)=O)c1ccccc1Cl [GSK907232],28%
